Screen size: about 69,000 compounds; about 8,600 (12%) showed an effect of 50% or more. This is one part of a sample in which strong results are shown more often than they occur.

The experiment relates to Plasmodium berghei. Kind of experiment: Screen against P. berghei liver stage (PbLuc), transformed with Luciferase, at 10uM. The note with it: tested at 10 uM. The format is functional, HepG2.
On to `COc1ccc(Br)cc1SCCCS(C)(=O)=O`, for which the INHIBITION turned out to be 12.8%. As for `O=C1N(Cc2cccc(Cl)c2)CCC12CCCNC2` (configuration not stated), the figure is -15.9%; as for `Cc1ncn(CCNC(=O)Nc2ccccc2)c(=O)c1C`, -10.6%. Consider `Cc1ccc(C2COCCN2C(=O)c2ccc(C#N)cc2)o1` (configuration not stated), for which the INHIBITION is on record as 32%. Consider `Cn1cc(C2CCCN2C(=O)CCCc2ccccn2)cn1` (configuration not stated), for which the INHIBITION is recorded as 62.6%. On to `COCc1cccc(C(=O)N2C[C@@H]3CC[C@H]2CN(Cc2cscn2)C3)n1`, for which the INHIBITION turned out to be -38.6%. `O=C(CN1C=Nc2ccccc2S1(=O)=O)NCCc1cccs1`: the INHIBITION amounted to 53.8%. The result for `COc1ccccc1OCCNC(=O)N1CCC(n2cncn2)CC1` reads 3.15%. With `Cc1cccc(NC2CCN(C(=O)Nc3ccncc3)CC2)n1`, the INHIBITION is 16.8%. The result for `O=C(NCC1CCCO1)C1CCN(Cc2nc(C3CC3)no2)CC1` (configuration not stated) reads 40.2%.

Consider `Cn1nc(C2CN(C(=O)c3ccncc3)C2)c2nccnc21`, for which the INHIBITION is on record as 22%. The result for `O=C1Nc2ccccc2CN(CC2CCCC2)C12CCNC2` (configuration not stated) reads -44.5%. As for `CN(Cc1cncnc1)[C@@H]1CN(C(=O)c2ccco2)[C@@H]2CCCO[C@H]12`, the figure is 26.7%.

As to `NC(=O)Cn1cnc2nc3n(c2c1=O)CCC3`, the INHIBITION was -17%. In the case of `NC(=O)CN1CCOCC(Cc2cccc(F)c2)C1` (configuration not stated), the INHIBITION was -44.2%.

With `N#Cc1cc(NC(=O)c2ccncc2)ccc1N1CCC(O)CC1`, the INHIBITION was determined as 62.3%. The result for `CN(Cc1ccco1)Cc1cncc2c1CCN(Cc1ccoc1)C2` reads 38.5%. As for `CC(=O)c1ccc(C(=O)N2CCC(c3cc(O)nc(C)n3)CC2)s1`, the figure is 8.24%; as for `Cc1nnc(CN(C)C2CCN(c3cccc(-c4cscn4)c3)CC2)o1`, 23.5%.

Turning to `O=C(O)CSc1nc(-c2ccc3c(c2)CCC3)n[nH]1`, the INHIBITION was 11.4%. The result for `O=C(C1CCC1)N1CCC2(CCN(Cc3cccc(F)c3)CC2)CC1` reads 45.7%. The result for `Cc1cc(C2CCNCC2)nc(-c2ccsc2)n1` reads 20.2%. As for `Cc1csc(Nc2nccnc2C2CCCN2CC(N)=O)n1` (configuration not stated), the figure is -13.7%; as for `Cc1cnc2c(C(=O)N3CCCC(OCc4ccccn4)C3)cnn2c1` (configuration not stated), 37.9%; as for `Cc1ccsc1[C@@H]1CCN(C(=O)c2ccc(-c3cc[nH]n3)cc2)C[C@H]1O`, 16.1%.

Take `Cc1noc(C)c1CNC(=O)N(C)C1CCN(c2ccccc2)C1=O` (configuration not stated): the INHIBITION came to 31.2%. As for `COc1ccc2c(c1)Cc1c-2nc(N)c(C#N)c1C1CCOC1` (configuration not stated), the figure is 73.9%; as for `Nc1cc(-c2cc(O)cc(C(=O)O)c2)c2cc[nH]c2n1`, 35.4%; as for `O=C(CCc1ccsc1)NCC1CCN(C2CC2)C1` (configuration not stated), 22.8%. As for `Cc1nc2n(n1)CC(Nc1ccnc(-c3ccccc3)n1)CC2` (configuration not stated), the figure is -5.1%; as for `Cc1cc2c(=O)n(CCSc3cnn[nH]3)cnc2s1`, 36.7%. The result for `Cc1nc(C)n(CC2CCCN2c2ncnc3ccsc23)n1` (configuration not stated) reads 27.8%. Take `CS(=O)(=O)NCC1CCCCN1C(=O)c1ccsc1` (configuration not stated): the INHIBITION came out at 59.5%. As for `c1ccc2c(CC3CN(Cc4nccs4)CCO3)cccc2c1` (configuration not stated), the figure is 53.3%. The result for `Cc1nc(C2CCCN(C(=O)c3cnc(C)s3)C2)no1` (configuration not stated) reads -38%; that for `COCc1ccc(C(=O)N2CC[C@@](O)(COC)C(C)(C)C2)o1`, -26.2%; that for `CC(Nc1nc(-c2ccncc2)nc2c1CCNC2)c1ccccc1` (configuration not stated), 46.3%. As for `Cc1cc(C(=O)NCc2ccc(N3CCCC(C(N)=O)C3)cc2)on1` (configuration not stated), the INHIBITION is listed as 15.3%. For `Cc1cccc(C(=O)N2CCN(C(=O)Cc3ccccn3)CC2)c1C`, the INHIBITION was 31.8%. The result for `CCCS(=O)(=O)N1CCN(c2ccnc(N3CCCC3)n2)CC1` reads 30.1%. As for `CN1CCN2CCN(Cc3cc(=O)n4c5c(cccc35)CCC4)CC2C1` (configuration not stated), the figure is 13%; as for `Cc1ncc(-c2ccnc(SCCN(C)C)n2)c(-c2ccco2)n1`, 70.8%; as for `CN(C)c1cc(C(=O)NC2(c3cccc(F)c3)CCOCC2)ccn1`, 27.5%.

Consider `C=c1ccoc1=C1NN=C(CNCC2CCCN2c2cccnn2)O1` (configuration not stated), for which the INHIBITION amounted to 18.5%. The result for `CC(C)(C)N1CC(C(=O)N2CC(Oc3ccc(F)cc3)C2)CC1=O` (configuration not stated) reads 18.5%; that for `CC(C)(C)C(=O)N1C[C@H](c2ccsc2)[C@H]2CN(C3CCCCC3)CC[C@H]21`, 50.8%; that for `CN1CC(=O)N(c2ccccc2)CC12CCN(C(=O)c1cnccn1)C2` (configuration not stated), 29.3%. The result for `CNC(=O)CCCNCc1c(C)nn(C)c1N(C)C` reads 14.7%. The result for `OC(COCc1cccs1)Cn1cc(Cl)cn1` (configuration not stated) reads 75.2%. Regarding `CN(Cc1ccco1)[C@@H]1CN(Cc2ccc(F)cc2)[C@@H]2CCCO[C@H]12`, the INHIBITION was determined as 81.2%. Consider `COc1cccc2c1OCC(NC(=O)NC1CCN(C3CC3)CC1)C2` (configuration not stated), for which the INHIBITION was determined as -3.16%. As for `O=C(c1cscn1)N1CCc2ncc(Cn3cncn3)n2CC1`, the figure is 38.1%.

For the origin of these results see ChEMBL document CHEMBL4513216, “Probing the Open Global Health Chemical Diversity Library for Multistage-Active Starting Points for Next-Generation Antimalarials” (ACS Infect Dis, 2020).
